These results are taken from ChEMBL document CHEMBL2218924, “A broad activity screen in support of a chemogenomic map for kinase signalling research and drug discovery” (Biochem J, 2013).

The target of assay [1] is BDNF/NT-3 growth factors receptor (Homo sapiens) (UniProt Q16620). To be noted: at 10 µM.
Assay [2] concerns the target T1, Tyrosine-protein kinase TXK (Homo sapiens) (UniProt P42681).
T1 sequence (whole entry): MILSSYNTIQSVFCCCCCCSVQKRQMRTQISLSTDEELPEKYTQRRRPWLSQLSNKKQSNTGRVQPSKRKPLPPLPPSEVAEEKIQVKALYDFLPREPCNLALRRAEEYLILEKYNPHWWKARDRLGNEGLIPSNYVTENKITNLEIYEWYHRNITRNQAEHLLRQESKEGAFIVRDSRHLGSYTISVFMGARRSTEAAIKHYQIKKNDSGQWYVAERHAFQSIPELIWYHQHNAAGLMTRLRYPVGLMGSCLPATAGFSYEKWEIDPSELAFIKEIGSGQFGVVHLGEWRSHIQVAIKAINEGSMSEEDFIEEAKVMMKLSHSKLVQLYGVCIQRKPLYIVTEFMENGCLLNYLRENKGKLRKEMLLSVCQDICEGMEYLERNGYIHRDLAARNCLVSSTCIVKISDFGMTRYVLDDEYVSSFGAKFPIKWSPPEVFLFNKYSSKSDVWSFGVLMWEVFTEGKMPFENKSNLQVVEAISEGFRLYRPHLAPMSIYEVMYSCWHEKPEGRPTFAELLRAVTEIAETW
To be noted: at 1 µM.

The target in assay [3] is T1, Tyrosine-protein kinase TXK (Homo sapiens). To be noted: at 10 µM.
Assay [4] concerns the target T2, Serine/threonine-protein kinase ULK2 (Homo sapiens) (UniProt Q8IYT8).
T2 sequence (whole entry): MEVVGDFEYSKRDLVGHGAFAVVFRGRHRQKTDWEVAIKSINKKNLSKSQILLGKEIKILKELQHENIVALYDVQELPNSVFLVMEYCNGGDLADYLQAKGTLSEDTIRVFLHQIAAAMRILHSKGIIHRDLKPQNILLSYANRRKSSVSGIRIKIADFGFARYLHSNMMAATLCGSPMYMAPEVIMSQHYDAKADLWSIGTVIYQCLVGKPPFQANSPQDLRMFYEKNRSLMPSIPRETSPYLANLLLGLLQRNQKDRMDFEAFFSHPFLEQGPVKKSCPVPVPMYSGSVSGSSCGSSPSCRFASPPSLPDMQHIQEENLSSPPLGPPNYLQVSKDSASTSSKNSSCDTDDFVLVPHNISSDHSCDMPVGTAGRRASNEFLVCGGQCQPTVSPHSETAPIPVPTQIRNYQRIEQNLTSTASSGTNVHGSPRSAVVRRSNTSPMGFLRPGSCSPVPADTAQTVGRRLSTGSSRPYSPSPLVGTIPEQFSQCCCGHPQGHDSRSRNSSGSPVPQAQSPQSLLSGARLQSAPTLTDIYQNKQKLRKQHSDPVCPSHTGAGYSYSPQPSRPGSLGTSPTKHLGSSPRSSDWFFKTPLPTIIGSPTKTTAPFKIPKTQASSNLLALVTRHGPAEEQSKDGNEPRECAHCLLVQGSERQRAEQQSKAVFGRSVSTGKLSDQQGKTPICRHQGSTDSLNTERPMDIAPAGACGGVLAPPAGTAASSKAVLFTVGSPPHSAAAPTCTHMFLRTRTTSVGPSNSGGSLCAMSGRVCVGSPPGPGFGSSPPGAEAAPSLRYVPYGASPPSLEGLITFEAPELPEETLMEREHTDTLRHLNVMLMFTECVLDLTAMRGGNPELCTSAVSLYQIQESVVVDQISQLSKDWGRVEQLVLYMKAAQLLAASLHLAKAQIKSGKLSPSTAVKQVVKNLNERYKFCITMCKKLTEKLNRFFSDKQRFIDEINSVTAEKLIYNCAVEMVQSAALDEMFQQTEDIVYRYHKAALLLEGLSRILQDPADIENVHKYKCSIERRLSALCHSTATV
To be noted: at 10 µM.

Assay [5] concerns the target T3, Serine/threonine-protein kinase ULK3 (Homo sapiens) (UniProt Q6PHR2).
T3 sequence (whole entry): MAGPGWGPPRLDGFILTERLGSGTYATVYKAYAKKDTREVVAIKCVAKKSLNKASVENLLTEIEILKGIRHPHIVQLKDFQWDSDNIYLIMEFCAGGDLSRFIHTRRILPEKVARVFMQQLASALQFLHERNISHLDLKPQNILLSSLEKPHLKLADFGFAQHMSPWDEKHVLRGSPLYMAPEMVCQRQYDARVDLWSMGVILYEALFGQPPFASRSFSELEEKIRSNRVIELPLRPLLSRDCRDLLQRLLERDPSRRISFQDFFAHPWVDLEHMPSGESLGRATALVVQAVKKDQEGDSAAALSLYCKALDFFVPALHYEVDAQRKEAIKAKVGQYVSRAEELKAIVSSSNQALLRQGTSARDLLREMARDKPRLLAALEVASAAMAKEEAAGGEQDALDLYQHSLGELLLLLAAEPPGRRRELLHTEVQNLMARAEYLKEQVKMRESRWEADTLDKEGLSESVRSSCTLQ
To be noted: at 10 µM.

In assay [6] the target is Serine/threonine-protein kinase VRK2 (Homo sapiens) (UniProt Q86Y07). To be noted: at 1 µM.
For assay [7] the target is unchanged. To be noted: at 10 µM.
For assay [8], the target named is Serine/threonine-protein kinase WNK2 (Homo sapiens) (UniProt Q9Y3S1). To be noted: at 1 µM.
For assay [9] the target is unchanged. To be noted: at 10 µM.
Assay [10] has as its target Tyrosine-protein kinase Yes (Homo sapiens) (UniProt P07947). To be noted: at 1 µM.
Assay [11] has the same target. To be noted: at 10 µM.
Assay [12] deals with Death-associated protein kinase 3 (Homo sapiens) (UniProt O43293). To be noted: at 1 µM.
Assay [13] has the same target. To be noted: at 10 µM.
Assay [14] addresses RAF proto-oncogene serine/threonine-protein kinase (Homo sapiens) (UniProt P04049). To be noted: at 1 µM.
The target is the same in assay [15]. To be noted: at 10 µM.
For assay [16], the target named is T2, Serine/threonine-protein kinase ULK2 (Homo sapiens). To be noted: at 1 µM.
The target in assay [17] is T3, Serine/threonine-protein kinase ULK3 (Homo sapiens). To be noted: at 1 µM.
For assay [18], the target named is Serine/threonine-protein kinase WNK3 (Homo sapiens) (UniProt Q9BYP7). To be noted: at 1 µM.
For assay [19] the target is unchanged. To be noted: at 10 µM.
In assay [20] the target is T4, Tyrosine-protein kinase ZAP-70 (Homo sapiens) (UniProt P43403).
T4 sequence (whole entry): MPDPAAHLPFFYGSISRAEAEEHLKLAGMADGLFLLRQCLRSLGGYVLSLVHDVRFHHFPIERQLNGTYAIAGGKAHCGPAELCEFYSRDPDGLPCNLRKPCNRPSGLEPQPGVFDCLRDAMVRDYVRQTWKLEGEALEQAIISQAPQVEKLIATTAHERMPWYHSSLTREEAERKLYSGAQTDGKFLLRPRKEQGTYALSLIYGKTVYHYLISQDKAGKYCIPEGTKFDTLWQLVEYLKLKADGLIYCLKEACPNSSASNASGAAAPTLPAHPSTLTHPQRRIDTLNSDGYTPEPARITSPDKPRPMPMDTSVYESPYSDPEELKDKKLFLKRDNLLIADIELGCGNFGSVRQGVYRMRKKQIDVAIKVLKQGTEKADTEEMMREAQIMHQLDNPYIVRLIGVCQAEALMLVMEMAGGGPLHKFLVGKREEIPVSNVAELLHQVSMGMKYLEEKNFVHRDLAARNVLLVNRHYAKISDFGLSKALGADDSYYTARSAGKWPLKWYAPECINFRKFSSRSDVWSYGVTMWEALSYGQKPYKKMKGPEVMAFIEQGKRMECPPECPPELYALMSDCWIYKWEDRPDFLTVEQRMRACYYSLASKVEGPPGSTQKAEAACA
To be noted: at 1 µM.

Molecules are shown by their SMILES.

Sequence of Serine/threonine-protein kinase VRK2 (Homo sapiens) (Q86Y07 whole entry): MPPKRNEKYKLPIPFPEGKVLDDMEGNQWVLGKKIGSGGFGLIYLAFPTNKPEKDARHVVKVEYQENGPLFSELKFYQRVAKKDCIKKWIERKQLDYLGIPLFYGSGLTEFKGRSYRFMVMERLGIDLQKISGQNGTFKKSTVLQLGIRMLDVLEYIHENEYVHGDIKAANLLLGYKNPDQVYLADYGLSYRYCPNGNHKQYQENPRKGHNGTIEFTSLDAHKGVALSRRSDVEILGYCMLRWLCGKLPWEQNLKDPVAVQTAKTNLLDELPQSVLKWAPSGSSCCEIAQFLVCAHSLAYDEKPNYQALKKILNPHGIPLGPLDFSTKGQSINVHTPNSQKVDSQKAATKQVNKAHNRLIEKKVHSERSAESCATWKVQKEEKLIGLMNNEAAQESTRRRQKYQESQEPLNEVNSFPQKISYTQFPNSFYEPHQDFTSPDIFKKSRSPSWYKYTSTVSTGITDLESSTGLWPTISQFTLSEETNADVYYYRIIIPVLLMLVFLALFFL
Sequence of Death-associated protein kinase 3 (Homo sapiens) (O43293 whole entry, looked up): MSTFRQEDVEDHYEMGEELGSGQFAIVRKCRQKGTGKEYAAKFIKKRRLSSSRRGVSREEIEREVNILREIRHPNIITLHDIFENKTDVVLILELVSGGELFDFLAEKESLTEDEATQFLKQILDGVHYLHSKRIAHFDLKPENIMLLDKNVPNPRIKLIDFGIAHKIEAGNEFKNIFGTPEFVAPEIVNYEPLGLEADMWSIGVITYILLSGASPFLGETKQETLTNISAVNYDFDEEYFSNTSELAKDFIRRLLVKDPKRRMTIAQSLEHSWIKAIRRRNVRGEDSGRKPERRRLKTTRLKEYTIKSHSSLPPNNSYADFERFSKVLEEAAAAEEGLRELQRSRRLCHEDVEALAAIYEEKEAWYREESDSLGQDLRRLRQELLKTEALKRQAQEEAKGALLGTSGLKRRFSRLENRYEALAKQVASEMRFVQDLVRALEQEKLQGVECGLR
Sequence of Serine/threonine-protein kinase WNK2 (Homo sapiens) (Q9Y3S1 whole entry): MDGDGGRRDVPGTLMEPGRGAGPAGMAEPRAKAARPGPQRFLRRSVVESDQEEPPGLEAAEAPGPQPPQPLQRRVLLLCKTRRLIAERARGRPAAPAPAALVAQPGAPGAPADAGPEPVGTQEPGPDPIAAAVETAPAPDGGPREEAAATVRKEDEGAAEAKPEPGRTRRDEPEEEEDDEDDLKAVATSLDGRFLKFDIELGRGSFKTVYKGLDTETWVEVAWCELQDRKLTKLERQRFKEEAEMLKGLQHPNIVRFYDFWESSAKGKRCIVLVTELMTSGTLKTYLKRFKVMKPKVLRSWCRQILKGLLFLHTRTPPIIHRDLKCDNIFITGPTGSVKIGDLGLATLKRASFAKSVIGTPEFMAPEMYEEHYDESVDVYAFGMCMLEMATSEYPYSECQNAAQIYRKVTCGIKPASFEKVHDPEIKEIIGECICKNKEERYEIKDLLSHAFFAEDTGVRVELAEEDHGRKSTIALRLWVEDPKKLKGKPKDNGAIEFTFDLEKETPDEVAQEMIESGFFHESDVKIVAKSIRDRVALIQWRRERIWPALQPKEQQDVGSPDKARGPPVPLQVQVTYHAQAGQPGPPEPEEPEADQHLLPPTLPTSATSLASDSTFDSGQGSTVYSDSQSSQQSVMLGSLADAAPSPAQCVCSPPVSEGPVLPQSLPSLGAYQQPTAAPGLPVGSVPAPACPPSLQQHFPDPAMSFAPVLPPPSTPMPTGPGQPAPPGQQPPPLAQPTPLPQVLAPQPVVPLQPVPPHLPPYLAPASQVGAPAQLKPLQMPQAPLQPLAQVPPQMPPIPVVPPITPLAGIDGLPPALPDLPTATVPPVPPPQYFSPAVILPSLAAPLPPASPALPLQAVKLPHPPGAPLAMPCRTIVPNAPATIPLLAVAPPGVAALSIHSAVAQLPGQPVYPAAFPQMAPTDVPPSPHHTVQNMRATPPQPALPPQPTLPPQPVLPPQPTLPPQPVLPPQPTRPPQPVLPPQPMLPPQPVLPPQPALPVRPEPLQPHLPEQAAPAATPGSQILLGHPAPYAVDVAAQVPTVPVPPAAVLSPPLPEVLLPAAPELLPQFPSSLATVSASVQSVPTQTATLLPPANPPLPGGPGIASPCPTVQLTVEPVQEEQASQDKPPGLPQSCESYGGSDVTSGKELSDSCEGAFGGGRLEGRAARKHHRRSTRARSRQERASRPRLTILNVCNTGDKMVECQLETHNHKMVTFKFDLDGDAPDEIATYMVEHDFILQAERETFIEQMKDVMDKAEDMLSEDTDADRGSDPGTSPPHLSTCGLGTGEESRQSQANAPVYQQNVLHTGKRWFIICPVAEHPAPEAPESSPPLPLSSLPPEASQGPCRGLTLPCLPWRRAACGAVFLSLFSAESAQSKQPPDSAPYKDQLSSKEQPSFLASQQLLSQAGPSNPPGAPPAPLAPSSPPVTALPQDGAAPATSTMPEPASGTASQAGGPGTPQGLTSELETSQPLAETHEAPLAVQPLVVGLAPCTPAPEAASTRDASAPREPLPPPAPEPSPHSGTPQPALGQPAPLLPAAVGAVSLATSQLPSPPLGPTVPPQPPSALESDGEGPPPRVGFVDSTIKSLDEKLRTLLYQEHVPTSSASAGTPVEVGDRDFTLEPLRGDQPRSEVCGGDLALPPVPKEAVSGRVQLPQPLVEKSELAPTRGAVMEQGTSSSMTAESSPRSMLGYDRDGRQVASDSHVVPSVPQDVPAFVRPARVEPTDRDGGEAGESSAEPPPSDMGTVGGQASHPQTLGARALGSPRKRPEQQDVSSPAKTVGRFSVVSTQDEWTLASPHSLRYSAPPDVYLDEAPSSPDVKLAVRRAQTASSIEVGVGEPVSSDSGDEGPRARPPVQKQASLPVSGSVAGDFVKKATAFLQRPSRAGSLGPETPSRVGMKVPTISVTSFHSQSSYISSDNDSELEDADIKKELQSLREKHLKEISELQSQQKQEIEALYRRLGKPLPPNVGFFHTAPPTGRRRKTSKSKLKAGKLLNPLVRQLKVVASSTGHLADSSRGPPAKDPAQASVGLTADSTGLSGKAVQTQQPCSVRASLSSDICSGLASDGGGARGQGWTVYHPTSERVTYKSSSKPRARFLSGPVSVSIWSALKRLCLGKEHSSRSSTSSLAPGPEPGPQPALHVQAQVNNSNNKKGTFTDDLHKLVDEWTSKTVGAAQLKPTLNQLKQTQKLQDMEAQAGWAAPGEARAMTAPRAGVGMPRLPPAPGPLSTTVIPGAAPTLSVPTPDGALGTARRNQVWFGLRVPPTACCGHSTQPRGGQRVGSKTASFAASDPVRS
Sequence of RAF proto-oncogene serine/threonine-protein kinase (Homo sapiens) (P04049 whole entry): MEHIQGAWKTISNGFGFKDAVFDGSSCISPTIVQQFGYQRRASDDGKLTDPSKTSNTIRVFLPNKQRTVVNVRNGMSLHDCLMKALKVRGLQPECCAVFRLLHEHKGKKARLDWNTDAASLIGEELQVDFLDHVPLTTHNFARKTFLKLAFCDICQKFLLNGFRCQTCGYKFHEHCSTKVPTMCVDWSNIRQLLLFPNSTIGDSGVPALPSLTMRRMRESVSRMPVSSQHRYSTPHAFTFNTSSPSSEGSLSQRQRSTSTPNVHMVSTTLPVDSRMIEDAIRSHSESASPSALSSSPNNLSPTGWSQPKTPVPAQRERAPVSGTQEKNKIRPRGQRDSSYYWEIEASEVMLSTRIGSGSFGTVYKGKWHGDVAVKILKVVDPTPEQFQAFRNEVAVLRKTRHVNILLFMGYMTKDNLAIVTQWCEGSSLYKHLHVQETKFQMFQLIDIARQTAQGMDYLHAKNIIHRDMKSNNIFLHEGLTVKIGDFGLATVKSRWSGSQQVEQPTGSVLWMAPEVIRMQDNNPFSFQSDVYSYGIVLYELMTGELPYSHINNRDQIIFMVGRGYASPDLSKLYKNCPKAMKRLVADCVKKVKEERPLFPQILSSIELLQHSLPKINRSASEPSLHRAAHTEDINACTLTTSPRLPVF
Sequence of BDNF/NT-3 growth factors receptor (Homo sapiens) (Q16620 32-822 limits assumed): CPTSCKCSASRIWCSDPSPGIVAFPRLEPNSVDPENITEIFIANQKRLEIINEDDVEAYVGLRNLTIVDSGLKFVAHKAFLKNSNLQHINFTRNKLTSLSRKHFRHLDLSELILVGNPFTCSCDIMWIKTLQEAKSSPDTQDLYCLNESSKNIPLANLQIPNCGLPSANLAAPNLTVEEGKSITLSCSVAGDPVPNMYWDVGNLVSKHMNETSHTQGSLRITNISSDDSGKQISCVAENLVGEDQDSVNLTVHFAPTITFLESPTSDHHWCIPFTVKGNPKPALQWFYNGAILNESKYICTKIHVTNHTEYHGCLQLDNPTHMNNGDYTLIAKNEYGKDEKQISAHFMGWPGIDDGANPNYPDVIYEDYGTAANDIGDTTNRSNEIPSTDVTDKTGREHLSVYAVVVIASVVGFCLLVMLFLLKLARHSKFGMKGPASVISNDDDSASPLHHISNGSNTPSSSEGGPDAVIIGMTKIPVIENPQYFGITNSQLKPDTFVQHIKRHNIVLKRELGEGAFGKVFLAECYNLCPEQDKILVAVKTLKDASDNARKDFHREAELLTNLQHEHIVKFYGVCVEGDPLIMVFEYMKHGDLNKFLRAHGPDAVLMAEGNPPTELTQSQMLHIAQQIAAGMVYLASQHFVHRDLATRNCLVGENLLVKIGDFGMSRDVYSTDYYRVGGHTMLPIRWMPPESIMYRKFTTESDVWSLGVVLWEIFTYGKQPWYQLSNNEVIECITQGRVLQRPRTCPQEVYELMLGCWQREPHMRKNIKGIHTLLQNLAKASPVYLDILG

For `c1ccc(-c2n[nH]c3c2oc2ccccc23)cc1`, the residual activity is -3% in assay [1]; 97% in assay [2]; 73% in [3]; 86% in assay [4]; 71% in assay [5]; 99% (inactive) in assay [6]. Also, the residual activity in [7] was 77%; in assay [8] it was 114% (inactive); in [9], 74%; in assay [10], 99%; in [11], 67%; in [12], 94%. In addition, the residual activity was determined as 100% in [13], 74% in [14] and 85% in [15].

On to `Oc1ccc(Nc2nc(-c3ccc(Cl)cc3)cs2)cc1`, for which the residual activity in [1] was 78%; in assay [2] it was 97%; in assay [3], 79%; in [16], 118%; in [4], 105%; in [17] it was 96%. Besides, the residual activity is 102% in assay [5]; 98% (inactive) in assay [6]; 102% in [7]; 117% (inactive) in assay [8]; 99% in [9]; 109% (inactive) in [18]. Further, the residual activity in assay [19] is 91%; in [10], 123%; in assay [11], 92%; in assay [20], 115%; in assay [12], 110%; in assay [13], 133%. Besides, the residual activity in assay [14] and in assay [15] was 84% throughout.

With `Cn1cc(/C=C2\C(=O)Nc3ccc(S(N)(=O)=O)cc32)c2ccccc21`, the residual activity in [1] was -12%; in [2] it was 75%; in assay [3], 47%; in assay [16] it was 43%; in assay [4] it was 24%; in [17], 19%. Also, the residual activity is 4% in assay [5]; 114% (inactive) in [6]; 93% in assay [7]; 111% (inactive) in [8]; 85% in assay [9]; 97% (inactive) in assay [18]. Besides, the residual activity in [19] came to 75%; in assay [10] it was 8%; in assay [11] it was 2%; in assay [20], 107%; in assay [12], 106%; in assay [13] it was 90%. Further, the residual activity amounted to 91% in [14] and 100% in assay [15].

Turning to `Cc1cc2ncc(-c3ccccc3)nc2cc1C`, the residual activity in [1] was 53%; in assay [2], 90%; in assay [3] it was 84%; in [16], 104%; in [4], 88%; in [17] it was 107%. In addition, the residual activity in assay [5] was 96%; in assay [6], 105% (inactive); in assay [7], 96%; in assay [8], 99% (inactive); in assay [9], 93%; in [18], 96% (inactive). Further, the residual activity in [19] is 92%; in assay [10], 109%; in assay [11] it was 106%; in assay [20] it was 96%; in [13] it was 100%; in [14], 97%. For the same molecule, in assay [15], the residual activity is 83%.

As for `Cn1nc2c3c(cccc31)C(=O)c1ccccc1-2`, the residual activity in [1] was 66%; in [2], 82%; in [3] it was 61%; in [4], 104%; in [17], 89%; in [5], 84%. The residual activity in assay [6] was 92% (inactive); in assay [7], 77%; in [8] it was 93% (inactive); in [9] it was 89%; in assay [18], 95% (inactive); in assay [19] it was 67%. The residual activity in assay [11] came out at 95%; in [20], 92%; in assay [12], 77%; in [13], 82%; in assay [14], 80%; in assay [15], 72%.

Turning to `CO[C@H]1C[C@@H]2CC[C@@H](C)[C@@](O)(O2)C(=O)C(=O)N2CCCC[C@H]2C(=O)O[C@H]([C@H](C)C[C@@H]2CC[C@@H](O)[C@H](OC)C2)CC(=O)[C@H](C)/C=C(\C)[C@@H](O)[C@@H](OC)C(=O)[C@H](C)C[C@H](C)/C=C/C=C/C=C/1C`, the residual activity was determined as 109% in assay [2]; 111% in [3]; 91% in assay [16]; 98% in assay [4]; 100% in [17]; 94% in assay [5]. Besides, the residual activity in [6] was 97% (inactive); in assay [7] it was 97%; in [8], 96% (inactive); in assay [9], 94%; in assay [18], 107% (inactive); in assay [19], 111%. Also, the residual activity in assay [10] was determined as 103%; in assay [20] it was 104%; in assay [12], 116%; in assay [13] it was 141%; in assay [14], 73%; in [15], 108%.

`Cc1ccc(S(=O)(=O)/C=C/C#N)cc1`: the residual activity is 105% in [1]; 79% in [2]; 87% in assay [3]; 109% in assay [16]; 104% in assay [4]; 97% in [17]. Moreover, the residual activity is 98% in assay [5]; 91% (inactive) in [6]; 97% in assay [7]; 94% (inactive) in assay [8]; 95% in [9]; 98% (inactive) in [18]. Moreover, the residual activity in [19] turned out to be 98%; in assay [10] it was 123%; in assay [11] it was 103%; in [12], 88%; in assay [13] it was 93%; in assay [14] it was 91%. For the same molecule, the residual activity in assay [15] is 87%.

With `Nc1n[nH]c2nnc(-c3c(-c4ccccc4)nn4ccccc34)cc12`, the residual activity came to 52% in [1]; 77% in assay [2]; 60% in assay [3]; 95% in assay [16]; 96% in assay [4]; 92% in [17]. The residual activity was 87% in [5]; 89% (inactive) in assay [6]; 68% in assay [7]; 88% (inactive) in [8]; 90% in assay [9]; 83% (inactive) in [18]. The residual activity in [19] was 86%; in assay [10], 93%; in assay [11], 33%; in [20] it was 100%; in assay [12], 105%; in assay [13], 88%. In addition, the residual activity in [14] was 80%; in [15] it was 62%.

By residual activity is commonly meant the signal under treatment as a percentage of the control signal.
